According to the supplement of paper PMC12494721:
Where a name gives a salt, the structure may show the parent alone.

test system: Escherichia coli IAI1; test: fold change of Cadaverine concentration vs plate DMSO controls (fold change (ratio)); higher = more amine produced, active = hit call of the paper (significant change in both replicates, either direction); settings: incubation time: 27 h, anaerobic, 37 °C;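 for the amine columns active = adjusted P below 0.05 in both replicates with a change the same way and a mean fold change under 0.8 or over 1.25; inactive = the rest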
In short: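 Anaerobic mGAM cultures of four gut bacterial strains were grown at 37 °C for 27 h in 80 µL wells, starting at OD 0.1 before 1:1 dilution. Compounds were at 20 µM final (sweeteners 50 µM). Whole cultures were extracted with cold acetonitrile/methanol containing 0.1% formic acid and centrifuged. Amines were quantified by LC–triple-quadrupole MS (dynamic MRM) against external calibration curves and drift-corrected within batch. Each value is the fold change versus plate DMSO controls, averaged over 2 biological replicates.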

Fold change of Cadaverine concentration, active:
Nc1ncn(C2OC(CO)C(O)C2O)c(=O)n1 (stereo unspecified) [Azacytidine-5] (20 µM) 1.72, COc1cc(Cc2cnc(N)nc2N)cc(OC)c1OC [Trimethoprim] (20 µM) 1.78, Cc1nnc(SCC2=C(C(=O)O)N3C(=O)[C@@H](NC(=O)Cn4cnnn4)[C@H]3SC2)s1 [Cefazolin sodium salt] (20 µM) 0.613

Fold change of Cadaverine concentration, inactive:
Cc1ccc(NC(=O)c2ccc(CN3CCN(C)CC3)cc2)cc1Nc1nccc(-c2cccnc2)n1 [Imatinib] (20 µM) 0.95, C[C@H]1[C@H](NC(=O)/C(=N\OC(C)(C)C(=O)O)c2csc(N)n2)C(=O)N1S(=O)(=O)O [Aztreonam] (20 µM) 1.03, Nc1nc2c(ncn2COCCO)c(=O)[nH]1 [Acyclovir] (20 µM) 1, CC(C)/N=c1\cc2n(-c3ccc(Cl)cc3)c3ccccc3nc-2cc1Nc1ccc(Cl)cc1 [Clofazimine] (20 µM) 1, C[C@H](CS)C(=O)N1CCC[C@H]1C(=O)O [Captopril] (20 µM) 1.01, CN1[C@@H]2CC[C@H]1CC(OC(=O)C(O)c1ccccc1)C2 (mixture of isomers) [(R,S) Homatropine hydrobromide] (20 µM) 1.02, Cc1cnc(NC(=O)C2=C(O)c3ccccc3S(=O)(=O)N2C)s1 [Meloxicam] (20 µM) 0.959, CC(C)Cc1ccc([C@H](C)C(=O)O)cc1 [(S,+) Ibuprofen] (20 µM) 1.06
